Measurements as given in PubChem BioAssay (NCATS).
Records with an inconclusive call do not appear. Active and inactive are the calls of the source. Calls come from the whole dose curve; as a rule, active = well fitted curve in the direction sought with a large enough effect; inconclusive = small, poorly fitted or top-dose-only effect, or another doubt; inactive = no such curve, though single readings can be large; an effect the other way counts as inactive or inconclusive.

Assay: Cell Proliferation Assay against the HBL1 Cell Line (AID 651646);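 note: cells exposed to compound for 48 h before reading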
Conditions: HBL1 DLBCL cells; at 46.1 µM (top of the series) unless noted
How it was run: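 CellTiter-Glo luminescence after 48 h compound exposure at 37C gives percent activity, with DMSO as 100% and 9.2 uM bortezomib final as 0%. Cells: 500 log-phase HBL1 per well, RPMI plus 5% FBS.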
In the case of CCOC(=O)C1=C[C@@]2(CC)CCCN3CCc4c(n1c1ccccc41)[C@H]32, the viability, percent of control is reported as 96.9% [at 29.8 µM]. Compound CN[C@@H](C)C(=O)N[C@H]1CCCC[C@H]2CC[C@@H](C(=O)N[C@@H](c3ccccc3)c3cn(CCCCc4ccc(CCCCn5cc([C@@H](NC(=O)[C@@H]6CC[C@@H]7CCCC[C@H](NC(=O)[C@H](C)NC)C(=O)N76)c6ccccc6)nn5)cc4)nn3)N2C1=O has a viability, percent of control of 15.5%. Nc1nccc(-c2ccc3noc(-c4ccc(Cl)cc4)c3c2)n1 showed a viability, percent of control of 109%. With CN([C@@H](Cc1ccc(OS(=O)(=O)c2cccc3cnccc23)cc1)C(=O)N1CCN(c2ccccc2)CC1)S(=O)(=O)c1cccc2cnccc12 the viability, percent of control was 106%. Compound COc1ccccc1[C@H](c1cccc2ccccc12)[C@@](C)(C#N)C(=O)N1CCC(c2cccc(C(F)(F)F)c2)CC1 has a viability, percent of control of 95.2%. In the case of Cc1cnc(Nc2ccc(OCCN3CCCC3)cc2)nc1Nc1cccc(S(=O)(=O)NC(C)(C)C)c1, the viability, percent of control is reported as 65.3%. Cc1cc(Nc2nc(N[C@@H](C)c3ncc(F)cn3)ncc2Cl)n[nH]1 gave a viability, percent of control of 138%. Compound CCN(CCCO)CCCOc1ccc2c(Nc3cc(CC(=O)Nc4cccc(F)c4)[nH]n3)ncnc2c1 has a viability, percent of control of 67.6%. COc1ccc(CC2=NN3C([C@@H](CCc4ccccc4)[C@@H](C)O)=NC(C)C3C(=O)N2)cc1OC (stereo partly drawn) showed a viability, percent of control of 73.7%. Work on CC[C@@H](C)[C@H](NC(=O)[C@H](CC1CCCCC1)NC(=O)c1ccno1)C(=O)N1CCC2(CCc3ccccc32)CC1 yielded a viability, percent of control of 65.5%. Work on CC1(C)SCCN(S(=O)(=O)c2ccc(OCC#CCO)cc2)[C@@H]1C(=O)NO yielded a viability, percent of control of 97.2%. Work on CCN(c1ccccc1)c1cc(NC)[n+](C)c(C)n1 yielded a viability, percent of control of 87.8%. Work on C[C@H](NC(=O)Cc1cc(F)cc(F)c1)C(=O)N[C@@H]1C(=O)N(C)c2ccccc2-c2ccccc21 yielded a viability, percent of control of 87.3%. CCc1cc(Nc2nccc(-c3c(-c4ccc(OC)c(C(=O)Nc5c(F)cccc5F)c4)nc4ccccn34)n2)c(OC)cc1N1CCC(N2CCN(S(C)(=O)=O)CC2)CC1 showed a viability, percent of control of 87.3%. With CS(=O)(=O)c1ccc(C(=O)Nc2ccc(Cl)c(-c3ccccn3)c2)c(Cl)c1 the viability, percent of control was 99.4%. With Cc1csc(NC(=O)c2sc3nc4c(c(C(F)(F)F)c3c2N)CCC4)n1 the viability, percent of control was 60.9%. For CNC(=O)c1ccccc1Sc1ccc2c(/C=C/c3ccccn3)n[nH]c2c1, the viability, percent of control was 56.4%. Work on O=C(C=Cc1ccc(/C=C/C(=O)Nc2ccc(C3=NCCN3)cc2)cc1)Nc1ccc(C2=NCCN2)cc1 yielded a viability, percent of control of 97.4%. COc1ccc(-c2ccc3c(N4CCOCC4)nc(N4C[C@@H](C)O[C@@H](C)C4)nc3n2)cc1CO showed a viability, percent of control of 57.7%. For O=C1CCCC2=C1C(c1[nH]ncc1Cl)N=C(Nc1nc3ccccc3o1)N2 (stereo not drawn), the viability, percent of control was 71.6%. For Cc1ccc2c(c1)C(=O)[C@@]1(O)CCN(c3ccccc3)C1=N2, the viability, percent of control was 74.4%. C[C@@H]1C[C@H]2[C@@H]3CCC4=CC(=O)C=C[C@]4(C)C3(F)[C@@H](O)C[C@]2(C)[C@@]1(O)C(=O)CO (stereo partly drawn) showed a viability, percent of control of 28.2%. In the case of COc1cc2c(cc1OC)CN(CCc1ccc(NC(=O)c3cccc4c(=O)c5cccc(OC)c5[nH]c34)cc1)CC2, the viability, percent of control is reported as 0.316%. For O=c1[nH]c(-c2ccc(C(F)(F)F)cc2)nc2c1CSCC2, the viability, percent of control was 105%. CCn1c(-c2nonc2N)nc2cnc(Oc3cccc(NC(=O)c4ccc(OCCN5CCOCC5)cc4)c3)cc21 showed a viability, percent of control of 36.3%. Work on O=C1[C@H](Cc2ccc(O)cc2)N2C(=O)CCN(C(=O)NCc3ccccc3)[C@H]2CN1Cc1cccc2ccccc12 yielded a viability, percent of control of 32.2%. Work on NC(=O)c1ccc(I)c([N+](=O)[O-])c1 yielded a viability, percent of control of 76.7%. Work on C[C@@H]1CN(Cc2ccc(F)cc2)[C@@H](C)CN1C(=O)c1cc2c(C(=O)C(=O)N(C)C)cn(C)c2cc1Cl yielded a viability, percent of control of 78.3%. Cc1cc(-c2nnc3n2CCCCC3)c(C)n1-c1ccc(F)cc1 showed a viability, percent of control of 4.79%. In the case of O=C(O)CCc1ccc(NCc2cccc(Oc3ccccc3)c2)cc1, the viability, percent of control is reported as 95.9%. CC(C)OC(=O)C1=CN(C(=O)c2ccc(F)c(F)c2)CC(C)(C)c2c1[nH]c1ccccc21 showed a viability, percent of control of 100%. For CCOc1cc(C(=O)Nc2ccc(Cl)c(-c3nc4ccccc4[nH]3)c2)cc(OCC)c1OCC, the viability, percent of control was 85.2%. In the case of Cn1cc(-c2ccc3nnc(C(F)(F)c4ccc5ncccc5c4)n3n2)cn1, the viability, percent of control is reported as 86.8%. For O=C(O)[C@@H](c1ccc(OCc2ccc3ccccc3n2)cc1)C1CCCC1, the viability, percent of control was 92.8%. CCCS(=O)(=O)Nc1ccc(F)c(C(=O)c2c[nH]c3ncc(Cl)cc23)c1F gave a viability, percent of control of 70.6%. In the case of CCCS(=O)(=O)Nc1ccc(F)c(C(=O)c2c[nH]c3ncc(-c4ccc(Cl)cc4)cc23)c1F, the viability, percent of control is reported as 4.32%. Compound OCCn1cc(-c2cnc3nnn(Cc4ccc5ncccc5c4)c3n2)cn1 has a viability, percent of control of 79.7%.

Assay: Cell Proliferation Assay against the TMD8 Cell Line (Caspase readout at 16 hrs) (AID 651712); note: potency is the fitted concentration of half-maximal effect;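 for caspase activation: 0% = DMSO and 100% = 9.2 µM bortezomib caspase activation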
Conditions: TMD8 lymphoma cells, caspase activation luminescence; series mostly up to 46.1 µM; caspase activation: at the top concentration
How it was run: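 Caspase-Glo luminescence measured apoptosis after a 16 h, 37 C compound exposure of TMD8 cells (500 cells/well, 5% FBS RPMI). DMSO set 0% and bortezomib at 9.2 uM final set 100% activity.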
With CCOC(=O)C1=C[C@@]2(CC)CCCN3CCc4c(n1c1ccccc41)[C@H]32 the “caspase activation” value was 10.7% [at 29.8 µM] (inactive). In the case of CN[C@@H](C)C(=O)N[C@H]1CCCC[C@H]2CC[C@@H](C(=O)N[C@@H](c3ccccc3)c3cn(CCCCc4ccc(CCCCn5cc([C@@H](NC(=O)[C@@H]6CC[C@@H]7CCCC[C@H](NC(=O)[C@H](C)NC)C(=O)N76)c6ccccc6)nn5)cc4)nn3)N2C1=O, the “caspase activation” value is reported as 17.6% (inactive). In the case of Nc1nccc(-c2ccc3noc(-c4ccc(Cl)cc4)c3c2)n1, the “caspase activation” value is reported as 25.9% (inactive). With CN([C@@H](Cc1ccc(OS(=O)(=O)c2cccc3cnccc23)cc1)C(=O)N1CCN(c2ccccc2)CC1)S(=O)(=O)c1cccc2cnccc12 the “caspase activation” value was 18.6% (inactive). In the case of COc1ccccc1[C@H](c1cccc2ccccc12)[C@@](C)(C#N)C(=O)N1CCC(c2cccc(C(F)(F)F)c2)CC1, the “caspase activation” value is reported as 3% (inactive). For Cc1cnc(Nc2ccc(OCCN3CCCC3)cc2)nc1Nc1cccc(S(=O)(=O)NC(C)(C)C)c1, the “caspase activation” value was 16.3% (inactive). With Cc1cc(Nc2nc(N[C@@H](C)c3ncc(F)cn3)ncc2Cl)n[nH]1 the “caspase activation” value was 2.53% (inactive). For COc1ccc(CC2=NN3C([C@@H](CCc4ccccc4)[C@@H](C)O)=NC(C)C3C(=O)N2)cc1OC (stereo partly drawn), the “caspase activation” value was 28.3% (inactive). For CC[C@@H](C)[C@H](NC(=O)[C@H](CC1CCCCC1)NC(=O)c1ccno1)C(=O)N1CCC2(CCc3ccccc32)CC1, the “caspase activation” value was 15.4% (inactive). In the case of CC1(C)SCCN(S(=O)(=O)c2ccc(OCC#CCO)cc2)[C@@H]1C(=O)NO, the “caspase activation” value is reported as -1.47% (inactive). For C[C@H](NC(=O)Cc1cc(F)cc(F)c1)C(=O)N[C@@H]1C(=O)N(C)c2ccccc2-c2ccccc21, the “caspase activation” value was 11.3% (inactive). For Cc1csc(NC(=O)c2sc3nc4c(c(C(F)(F)F)c3c2N)CCC4)n1, the “caspase activation” value was -1.26% (inactive). In the case of CNC(=O)c1ccccc1Sc1ccc2c(/C=C/c3ccccn3)n[nH]c2c1, the “caspase activation” value is reported as 2.56% (inactive). In the case of O=C(C=Cc1ccc(/C=C/C(=O)Nc2ccc(C3=NCCN3)cc2)cc1)Nc1ccc(C2=NCCN2)cc1, the “caspase activation” value is reported as -2.63% (inactive). In the case of O=C1CCCC2=C1C(c1[nH]ncc1Cl)N=C(Nc1nc3ccccc3o1)N2 (stereo not drawn), the “caspase activation” value is reported as 10.2% (inactive). For Cc1ccc2c(c1)C(=O)[C@@]1(O)CCN(c3ccccc3)C1=N2, the “caspase activation” value was 7.13% (inactive). In the case of C[C@@H]1C[C@H]2[C@@H]3CCC4=CC(=O)C=C[C@]4(C)C3(F)[C@@H](O)C[C@]2(C)[C@@]1(O)C(=O)CO (stereo partly drawn), the “caspase activation” value is reported as 15.7% (inactive). For COc1cc2c(cc1OC)CN(CCc1ccc(NC(=O)c3cccc4c(=O)c5cccc(OC)c5[nH]c34)cc1)CC2, the “caspase activation” value was 6.71% (inactive). With O=C1[C@H](Cc2ccc(O)cc2)N2C(=O)CCN(C(=O)NCc3ccccc3)[C@H]2CN1Cc1cccc2ccccc12 the Potency was 23.5 µM (active). With NC(=O)c1ccc(I)c([N+](=O)[O-])c1 the “caspase activation” value was 13.5% (inactive). With O=C(O)CCc1ccc(NCc2cccc(Oc3ccccc3)c2)cc1 the “caspase activation” value was 2.22% (inactive). With CC(C)OC(=O)C1=CN(C(=O)c2ccc(F)c(F)c2)CC(C)(C)c2c1[nH]c1ccccc21 the “caspase activation” value was 3.44% (inactive). With CCOc1cc(C(=O)Nc2ccc(Cl)c(-c3nc4ccccc4[nH]3)c2)cc(OCC)c1OCC the “caspase activation” value was 17.9% (inactive). With Cn1cc(-c2ccc3nnc(C(F)(F)c4ccc5ncccc5c4)n3n2)cn1 the “caspase activation” value was 9.47% (inactive). With O=C(O)[C@@H](c1ccc(OCc2ccc3ccccc3n2)cc1)C1CCCC1 the “caspase activation” value was -10.7% (inactive). For OCCn1cc(-c2cnc3nnn(Cc4ccc5ncccc5c4)c3n2)cn1, the “caspase activation” value was 6.76% (inactive).
